Screens (PubChem BioAssay)
An excerpt weighted towards active compounds, which were near 7.4% of everything screened.
SMN2 splice enh – SMN2 splice variant enhancement | AID 1458 | Potency, µM (highest dose often 46.1 µM), for inactives: at the top dose activity change, positive = activation, usual class: activators | 210,000 compounds, 2.8% hits | HEK293 SMN2-luciferase splicing reporter, luminescence, 30-36 h; note: % of control where 0% means no effect; nearly all actives have a fitted effect of over 55% in size
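HEK293 cells carry an SMN2 […]–luciferase reporter in which exon 7 inclusion puts luciferase in frame. Cells were plated 10-12 h before compound addition, then incubated 30-36 h at 37C. ONE-Glo luminescence was read; sodium butyrate at 4.5 mM final served as control.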
NPC1 prom act – activates the NPC1 promoter | Huh7 NPC1 promoter luciferase reporter, 24 h | Potency, µM (titrated, usually from 9.22 µM), for inactives: at the top dose activation, most hits filed as activators | 320,000 compounds, 2.4% hits; note: % of control where 0% means no effect; nearly all actives have a fitted effect of over 60% in size
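Compounds in DMSO were transferred onto Huh7 NPC1-luciferase reporter cells pre-incubated 2 h; after 24 h at 37 °C, Amplite reagent was dispensed and luminescence recorded 10 min later.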
Rab9 prom act – Rab9 promoter activation | Huh7 Rab9 promoter-luciferase reporter, luminescence, 24 h | Potency, µM (top dose mostly 9.22 µM), for inactives: at the highest dose activation, negative = inhibition, hits mostly activators | 320,000 compounds, 2.8% hits | AID 485297; note: % of control where 0% means no effect; nearly all actives have a fitted effect of over 60% in size
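Rab9 promoter-driven luciferase in stably transfected Huh7 cells; 1500 cells/well rested 2 h, exposed to compound in DMSO for 24 h at 37 °C, 5% CO2. Luminescence read 10 min after adding luciferase reagent at ambient temperature.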
FLuc counter – inhibits or activates purified firefly luciferase, miR-21 counter-screen. purified FLuc, Km substrates, luminescence inhibition. Potency, µM (titrated, usually from 57.5 µM), for inactives: at the top dose activity change, negative = inhibition, usual class: inhibitors. P08659. 360,000 compounds, 6.9% hits. AID 588342;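 note: plate controls were vehicle for no effect and reference inhibitor for full effect; nearly all actives have a fitted effect of over 55% in size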
Target sequence (P08659 whole entry, looked up): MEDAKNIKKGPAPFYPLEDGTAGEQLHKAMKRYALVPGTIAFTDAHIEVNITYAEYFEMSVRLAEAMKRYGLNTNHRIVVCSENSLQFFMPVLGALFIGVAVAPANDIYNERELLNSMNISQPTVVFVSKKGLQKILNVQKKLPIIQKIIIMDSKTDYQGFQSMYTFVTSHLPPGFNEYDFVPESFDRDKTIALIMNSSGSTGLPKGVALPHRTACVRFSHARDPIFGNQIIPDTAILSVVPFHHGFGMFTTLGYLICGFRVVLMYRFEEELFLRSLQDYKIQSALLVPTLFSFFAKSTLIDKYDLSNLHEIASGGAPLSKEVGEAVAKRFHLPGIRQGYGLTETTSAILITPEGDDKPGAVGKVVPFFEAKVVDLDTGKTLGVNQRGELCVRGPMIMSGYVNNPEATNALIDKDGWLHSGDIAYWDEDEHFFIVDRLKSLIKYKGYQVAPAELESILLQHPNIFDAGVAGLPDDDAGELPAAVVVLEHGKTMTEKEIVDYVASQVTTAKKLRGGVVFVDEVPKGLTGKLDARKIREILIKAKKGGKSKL
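Purified P. pyralis luciferase, 10 nM final, with Km-level 10 uM D-luciferin and 10 uM ATP in 50 mM Tris acetate pH 7.5, 10 mM Mg acetate, 0.01% Tween-20, 0.05% BSA; 6-point qHTS titration about 60 µM downward; luminescence read.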
ELG1 genotoxic – genotoxicity induction in ELG1-luciferase HEK293T cells; AID 504466; Potency, µM (doses to about 46 µM), for the others: at the top dose activity change, positive = activation, hits mostly activators; HEK293T ELG1-luciferase reporter, luminescence, 16 h; 330,000 compounds, 1.3% hits; note: % of control where 0% means no effect; nearly all actives have a fitted effect of over 60% in size
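ELG1-luciferase HEK293T cells, 2,000/well; compound pinned in; 16 hr, 37 °C, 5% CO2; ONE-Glo, 30 min RT; luminescence on CCD imager.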
KinaseGlo FLuc – Kinase-Glo luciferase inhibition (counter-screen); Q27757; 200,000 compounds, 0.28% hits; Potency, µM (highest dose often 38.3 µM), for the others: at the highest dose activity change, negative = inhibition, most hits filed as inhibitors; AID 1379; Kinase-Glo luciferase, ATP luminescence, 8 min; note: % is set by controls: 0 for no effect and ±100 for the full control effect; nearly all actives have a fitted effect of over 60% in size
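Kinase-Glo luciferase light output from ATP and luciferin was measured with 10 uM ATP, within the enzyme's linear range. Buffer: 50 mM imidazole pH 7.2, 50 mM KCl, 7 mM MgCl2, 0.01% Tween 20, 0.05% BSA; luminescence read after 8 min at ambient temperature.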
The depositor's hits bear a star; ? = inconclusive; . = no result given; [ ] = dose if it differs, or a comment. Calls come from the whole dose curve; as a rule, active = well fitted curve in the direction sought with a large enough effect; inconclusive = small, poorly fitted or top-dose-only effect, or another doubt; inactive = no such curve, though single readings can be large; an effect the other way counts as inactive or inconclusive. Potency is the fitted concentration of half-maximal effect.

SMILES	SMN2 splice enh	NPC1 prom act	Rab9 prom act	FLuc counter	ELG1 genotoxic	KinaseGlo FLuc
CC1CCCN(CCOc2ccc3ccccc3c2Br)C1 (stereo not given)	-10.8%	14.4%	21.8%	26.9µM*	13.8%	3.2%
Cc1cc(O)ccc1Nc1nc(-c2cccs2)cs1	?	?	?	0.536µM*	3.26µM*	-7.0%
CCN(CC)C(=O)c1ccc(Nc2nnc(-c3ccc(C)c(S(=O)(=O)NC)c3)c3ccccc23)cc1	-31.5%	.	.	-16.5%	.	.
Cc1cccc(NC(=O)CC2CCC2)c1	3.7%	8.9%	4.5%	-11.4%	5.0%	-2.7%
CCOC(=O)C1C(=O)C=C(c2ccc(C)cc2)CC1c1ccco1 (stereo not given)	-3.1%	2.2%	17.7%	12µM*	-0.1%	-3.9%
O=C(NC1=NCCS1)c1cc(-c2ccc(F)cc2)nc2ccccc12	11.3%	10.9%	1.0%	5.36µM*	0.6%	-3.6%
Oc1cccc(Nc2cc(-c3ccccc3)ncn2)c1	.	.	.	16.9µM*	.	.
CCOc1ccc2nc(/N=C/c3c(C)[nH]n(-c4ccccc4)c3=O)sc2c1	22.4µM*	?	?	6.75µM*	?	?
CCCCN1CN=C(Nc2nc3ccccc3o2)NC1	29.0%	?	3.55µM*	?	?	-5.9%
COc1cccc(C(=O)Nc2ccc3c(c2)C(=O)N(CC2CCCO2)C3=O)c1 (stereo not given)	.	23.3%	24.7%	9.53µM*	-8.8%	.
Cc1cc(Cl)ccc1C(=O)C1CCCN(C(=O)/C=C/c2cnn(C)c2)C1 (stereo not given)	.	-2.4%	-5.5%	2.7%	-2.2%	-0.2%
NCCC[C@@H](CC(=O)N[C@@H]1CCCC[C@H]1C(=O)N[C@H](CC(=O)N[C@@H](CCC(=O)O)CC(=O)O)Cc1ccccc1)NC(=O)C[C@H](Cc1ccccc1)NC(=O)[C@@H]1CNCC[C@H]1N	2.5%	.	.	.	.	0.0%
CCOC(=O)C1(Cc2cccc(OC)c2)CCCN(C(=O)c2ccc(OC)o2)C1 (stereo not given)	.	?	2.51µM*	12µM*	?	.
O=S(=O)(Nc1cccc(-c2ccc3nncn3n2)c1)c1cccs1	?	-1.5%	3.4%	-7.9%	?	0.1%
COc1ccc(-c2nc3scc(CCNS(=O)(=O)c4ccc5c(c4)OCCO5)n3n2)cc1	.	.	.	-18.1%	.	.
O=C(Nc1ccc(CN2CCOCC2)cc1)c1cccc(F)c1	12.6µM*	2.82µM*	2.82µM*	9.53µM*	16.4µM*	1.2%
Cc1ccc(-c2cc(C(=O)NC3=NCCS3)c3ccccc3n2)cc1C	14.1µM*	0.7%	7.3%	0.849µM*	10.9%	-3.0%
COC(=O)c1ccc(NC(=O)CSc2ccccn2)cc1	-14.2%	2.3%	13.1%	?	?	-1.5%
CCOC(=O)/C=C/CCC/C=C/C(=O)c1ccccc1	5.6%	.	.	.	.	3.0%
CC1CCCN(CCCOc2ccc(Cl)cc2Br)C1 (stereo not given)	-33.2%	-4.2%	-5.0%	?	-0.1%	-0.8%
COc1ccc(-c2nnc(SCC(=O)Nc3ccc(C)c(Cl)c3)nc2-c2ccc(OC)c(OC)c2)cc1OC	.	.	.	-3.0%	.	.
Cc1ccc(NC2=C(Cl)C(=O)c3ccccc3C2=O)cc1	.	-33.8%	-32.6%	-23.5%	?	.
Cc1ccc[n+](CC(=O)Nc2c(Cl)cc(Cl)cc2Cl)c1	.	11.2%	23.9%	19µM*	11.3%	-2.7%
O=C(Nc1ccc(F)cc1)[C@H](Cc1ccccc1)N1Cc2ccccc2C1=O	0.0%	.	.	1.8%	.	.
CNC(=O)c1ccsc1NC(=O)c1sc2ccccc2c1Cl	12.6µM*	?	?	3.79µM*	14.8%	-0.3%
Cc1nn(-c2ccccc2)c(C)c1/C=N/NC(=O)c1cc(-c2ccc(Cl)s2)[nH]n1	-14.9%	-24.9%	-19.1%	10.7µM*	-8.5%	-0.5%
CC(C)(C)c1ccc(OCCC(=O)OCC(=O)NC2CCS(=O)(=O)C2)cc1 (stereo not given)	.	-4.0%	-5.7%	?	0.3%	.
COc1ccc(-c2nc(Cn3c(SCc4ccc(C)cc4)nc4ccncc43)c(C)o2)cc1OC	16.3%	14.4%	?	1.69µM*	-0.4%	-10.7%
CCCCCn1nc(C)c(/C=N\NC(=O)c2cc(C)oc2C)c1C	5.2%	12.5%	12.3%	19µM*	2.2%	-0.5%
